Screens (PubChem)
Most compounds without a hit are left out; they make up all but 22% or so of the library.
CHX counter = counter-screen hit for Shiga toxin inhibitors, cycloheximide; cell reporter, cycloheximide protein synthesis inhibition counterscreen; max response, %; actives 12% (n = 300,000); AID 2314; in the data active means max response mostly above about 13%, no sharp cut-off; inactive means mostly below about 14%; further: read at 38.3 µM for the half of the compounds with a filed dose; 0% is about no effect
Pf growth 48h = inhibits P. falciparum growth in the first generation, 48 h. P. falciparum luciferase growth in erythrocytes, 48 h. Potency, µM (top dose mostly 28.7 µM), for inactives: at the highest dose activity change, negative = inhibition, hits mostly inhibitors. actives 5.9% (n = 310,000). AID 504832; further: potency means the concentration at half of the fitted maximal effect; on the % scale 0 is the no-effect control and ±100 the full control effect
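Luciferase-expressing P. falciparum in infected erythrocytes (2% hematocrit, 0.1% parasitemia final) in RPMI 1640/0.5% Albumax were exposed to compound for 48 hours at 37 C, 5% CO2; growth read as luminescence.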
LmPK inh = inhibitors of Leishmania mexicana pyruvate kinase; purified LmPK, Kinase-Glo ATP luminescence, 1 h; actives 0.37% (n = 290,000); Q27686; Potency, µM (highest dose often 57.5 µM), for inactives: at the top dose activity change, negative = inhibition, actives largely listed as inhibitors; further: potency means the concentration at half of the fitted maximal effect; on the % scale 0 is the no-effect control and ±100 the full control effect
Target sequence (Q27686 whole entry, looked up): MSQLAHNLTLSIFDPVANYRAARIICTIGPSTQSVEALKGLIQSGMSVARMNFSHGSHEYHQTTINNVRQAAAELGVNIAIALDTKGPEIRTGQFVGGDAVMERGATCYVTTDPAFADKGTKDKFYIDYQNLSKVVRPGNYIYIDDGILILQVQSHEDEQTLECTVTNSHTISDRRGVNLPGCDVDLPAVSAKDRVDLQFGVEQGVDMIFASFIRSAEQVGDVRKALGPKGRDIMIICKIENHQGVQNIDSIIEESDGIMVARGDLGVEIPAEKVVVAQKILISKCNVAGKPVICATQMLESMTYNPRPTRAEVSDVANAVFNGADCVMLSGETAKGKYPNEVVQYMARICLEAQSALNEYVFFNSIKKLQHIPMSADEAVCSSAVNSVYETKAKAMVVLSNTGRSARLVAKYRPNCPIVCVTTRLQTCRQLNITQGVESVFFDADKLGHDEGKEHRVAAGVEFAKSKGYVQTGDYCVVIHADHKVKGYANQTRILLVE
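qHTS format; LmPK 0.1 nM; substrates PEP 0.5 mM and ADP 0.1 mM. One-hour room-temperature incubation, then coupled luciferase luminescence; 0.5 nM enzyme wells mark activation.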
Shiga inhibitor = Shiga toxin inhibition; inhibition, % at 38.7 µM; AID 2315; Vero cells, Shiga toxin protein synthesis inhibition reporter; actives 9.2% (n = 290,000); in the data active means inhibition mostly above about 28%, no sharp cut-off; inactive means mostly below about 43%; further: 0% is about no effect
Pf growth 96h = P. falciparum growth inhibition at 96 hour, primary screen for plastid delayed-death inhibitors; P. falciparum luciferase reporter growth, 96 h; Potency, µM (titrated, usually from 28.7 µM), without a hit: top-dose activity change, negative = inhibition, hits mostly inhibitors; actives 6.9% (n = 320,000); further: potency means the concentration at half of the fitted maximal effect; on the % scale 0 is the no-effect control and ±100 the full control effect
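Two-generation exposure (96 h) targets delayed-death phenotype. Reporter parasites carrying integrated firefly luciferase, in red cells at 2% hematocrit and 0.05% parasitemia final, kept at 37 C, 5% CO2; luminescence loss indicates inhibition.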
Active calls of the source: *; ? = inconclusive; nt = no result shown; ! = not confirmed by another sample; [ ] = dose if it differs, or a comment. Unless noted, the call rests on the fitted dose curve; in most records, active means well fitted inhibition curve with a large enough effect; inconclusive means small, poorly fitted or top-dose-only effect, or another doubt; inactive means no such curve, though single readings can be large or run the other way.

SMILES | CHX counter | Pf growth 48h | LmPK inh | Shiga inhibitor | Pf growth 96h
COc1ccc(OC)c(CN(CCN2CCOCC2)C(=O)Nc2cccc(Cl)c2)c1 | -4.7 | -12.6% | 1.6% | -7.7 | -21.1%
COc1ccc(C)cc1CN(C)c1ccc(S(=O)(=O)N2CCN(C)CC2)cn1 | nt | 10.4µM* | nt | nt | ?
O=C(NCc1ccco1)c1ccccc1-c1ccccc1 | -1.8 | nt | 1.1% | -9.2 | -17.0%
CC1(C)NC(=O)N(CC(=O)N2CCN(S(=O)(=O)c3ccccc3C(F)(F)F)CC2)C1=O | nt | ? | nt | nt | -30.8%
CN1C(=O)c2ccc(NC(=O)CSc3ccccc3)cc2C1=O | 27.5* | 39.6% | 5.2% | 32.0 | 19.7%
Cc1ccc2[nH]c(CNC(=O)c3ccc(F)cc3)cc2c1 | 29.8 | -6.1% | 6.8% | 19.9 | -12.3%
COc1ccc(-c2ccc3cc(C(=O)O)ccc3c2)cc1C12CC3CC(CC(C3)C1)C2 | nt | 10.6% | nt | nt | -3.5%
COc1cccc(C(=O)Nc2ccc3c(c2)n(C)c(=O)n3C)c1 | 9.5 | 30.7% | -0.4% | 6.9 | ?
CC(C1CC2CCC1C2)n1c(-c2ccco2)n[nH]c1=S (centres undefined) | -1.2 | ? | 12.6µM* | -2.9 | 28.3%
C=C(C)COc1ccc(-c2[nH]ncc2-c2ccc(OC)c(OC)c2)c(O)c1 | 3.5 | 1.85µM* | 0.0% | -10.7 | 2.33µM*
CCN(CC(=O)NCc1cccs1)C(=O)CCC(=O)c1ccc(C)cc1 | nt | ? | nt | nt | 13.0%
COc1ccc(/[N+]([O-])=C/c2ccoc2)cc1 | nt | 187.0% | nt | nt | 219.6%
Cc1cc(C)cc(NC(=O)NC(C)C2CCCO2)c1 (centres undefined) | 9.3 | 15.2% | -6.5% | 8.1 | ?
O=C(NCCCCCCOC1=NS(=O)(=O)c2ccccc21)C(=O)Nc1ccccc1 | 25.2 | 197.2% | 7.4%[11.5 µM] | 46.9 | 37.0%
CCCCOc1ccc(C2(C)CC(=O)NC2=O)cc1 (centres undefined) | 21.5* | 25.0% | -1.2% | 77.6 | nt
Cc1ccc(-n2ncc3c(N4CCC5(CC4)OCCO5)ncnc32)c(C)c1 | -3.3 | nt | 8.6% | 3.3 | 5.22µM*
O=C(NCC1CCCO1)c1cc(Br)c(Br)s1 (centres undefined) | 7.8 | -1.7% | 3.0% | 21.6 | 7.0%
COc1ccccc1CN1CC(C(=O)N2CCC(C(=O)c3ccccc3)CC2)CCC1=O (centres undefined) | 35.5* | ? | 8.4% | 58.5* | 25.0%
Cc1ccc(C=Nc2ccccc2C(N)=O)cc1 | 46.7* | nt | 16.0% | 71.0* | 58.6%
CCCc1cc(-c2[nH]ncc2-c2ccc(C(=O)OCC)o2)c(O)cc1O | -1.8 | 6.57µM* | 6.8% | -14.6 | 7.1%
O=C(O)CCc1ccc(-c2ccc(Cl)cc2)o1 | 12.1 | nt | -8.5% | 35.8 | ?
O=C(Nc1c(F)cc(F)cc1Br)c1cccnc1 | -1.7 | -6.2% | -1.9% | 26.9 | 50.1%
CCOC(=O)CCNC(=O)CCc1nnc(CCCc2ccccc2)o1 | 28.7* | 14.1% | 1.8% | 96.1* | 11.7%
Cc1ccccc1CC1(CO)CCCN(C(=O)CCN2CCCO2)C1 (centres undefined) | 17.0* | 4.7% | -2.8% | 35.6* | 2.62µM*
COCC(CN1CCN(C2=NS(=O)(=O)c3ccccc32)CC1)OC(=O)c1ccc(OC)cc1 (centres undefined) | -1.7 | 2.4% | -2.9% | -10.2 | ?
SMILES | CHX counter | Pf growth 48h | LmPK inh | Shiga inhibitor | Pf growth 96h
CCc1ccc(CN2CCC(Oc3ccc(C(=O)N4CCCC4)cc3)CC2)cc1 | 10.7 | 9.28µM* | 0.0% | 6.4 | ?
CCOC(=O)c1c(-n2c(C)cc(/C=C3\C(=O)NC(=O)N(C)C3=O)c2C)sc2c1CCCC2 | -1.7 | ? | 9.5% | -23.1 | 3.7µM*
Cc1nc2cc(NS(=O)(=O)c3ccc(Br)cc3)ccc2n1C | 5.6 | 9.6% | 1.1% | -3.2 | ?
Oc1ccc(Cl)cc1C=NCCc1ccccc1 | 14.9* | 20.2% | -8.9% | 56.8* | 50.5%
COc1ccc(C(=O)Nc2ncc3c(n2)CC(C)CC3=O)cc1 (centres undefined) | 19.1* | 2.9% | -6.2% | 24.1 | -14.3%
COc1ccc(NC(=O)COc2ccc(/C=N/NC(=O)c3cccnc3)cc2OC)cc1 | 10.3 | 9.1% | 2.2% | 32.3* | 27.5%
CC(C)C(=O)Nc1ccc2c(c1)C(=O)NC2=O | -5.0 | 23.1% | -10.0% | -11.1 | -26.6%
CC(=O)c1ccc(NC(=O)c2ccccc2-c2ccccc2C(=O)O)cc1 | -4.0 | 0.0% | 0.0% | 42.1 | 4.65µM*
COc1cccc(-c2cc(C(=O)N3CCN(c4ccc(F)cc4)CC3)no2)c1 | -2.0 | 10.7% | 0.7% | -17.0 | 16.6%
CCOC(=O)c1c(-c2ccccc2Cl)csc1NC(=O)CSc1nc(C)cc(=O)[nH]1 | -2.4 | -24.0% | 5.1% | -10.5 | 11.7µM*
CC(C)NC(=S)n1cc(C(=O)c2cc(Cl)cc(Cl)c2O)cn1 | -4.5 | 11.8% | 3.0% | -4.4 | 38.3%
COc1ccc(CN2CCCC(C(=O)c3cccc(OC(C)C)c3)C2)cc1Cn1cccn1 (centres undefined) | 9.2 | 9.28µM* | -4.5% | -12.0 | -29.7%
COC(=O)C1=NN(c2ccc(Cl)cc2)C2C(=O)N(c3ccccc3OC)C(=O)C12 (centres undefined) | -1.3 | 19.1% | -0.1% | -13.3 | 31.7%
COc1ccc(CCN2CC(C(=O)NCC3(O)CCCCC3)CCC2=O)cc1 (centres undefined) | -2.6 | 9.2% | -3.1% | -11.3 | -25.4%
CCCN1CCCc2cc(CN(CCCN3CCOCC3)C(=O)Nc3ccc(OCC)cc3)ccc21 | 5.3 | nt | 8.0% | -13.6 | 5.86µM*
CCCCN(C(=O)c1ccc2c(c1)S(=O)(=O)N=C1CCCCCN12)c1c(N)n(CCCC)c(=O)[nH]c1=O | nt | -1.8% | nt | nt | 4.8%
O=S(=O)(NCC(c1ccc2c(c1)OCO2)N1CCOCC1)c1ccccc1 (centres undefined) | nt | 2.0% | nt | nt | -0.5%
CC(C)C(=O)NNC(=O)c1c(O)c2ccccc2[nH]c1=O | -2.4 | 11.7µM* | -1.3% | 2.6 | ?
O=C(c1cccc(OC2CCN(Cc3ccc(F)cc3)CC2)c1)N1CCCC1 | -0.5 | -9.6% | -6.9% | -2.7 | 2.5%
CCOc1cc(C(=S)N2CCCC2)ccc1OCC(=O)Nc1c(C)cc(C)cc1C | -2.6 | 2.33µM* | 7.5% | -4.3 | 41.1%
O=C(CNC(=S)NC(=O)c1cccc([N+](=O)[O-])c1)c1ccccc1 | 4.4 | 32.0% | 3.4% | -4.9 | 10.4µM*
COc1cc(C(=O)N/C(=C\c2cn(C)c3ccccc23)C(=O)NCCCN2CCOCC2)cc(OC)c1OC | 8.8 | -16.7% | 6.8% | 10.8 | 10.3%
COC(=O)Cn1nc(-c2ccc(C)cc2)c2ccccc2c1=O | 0.6 | -15.3% | 0.0% | -4.2 | 4.5%
